Screening results from PubChem.
aSyn UTR act – Activators via SNCA 5'UTR binding, MLPCN | alpha-synuclein 5'UTR reporter, activators screen | activity score, % (tested at 7.5 µM), hits read low | 7.1% of 300,000 active | AID 1814; in the data active means activity score below about -60%
Numbers without * were called inactive. A selection follows.

SMILES | aSyn UTR act
CN=Cc1nc(-c2ccccc2)oc1O | -97*
O=C(N/N=C/c1ccc(O)cc1O)c1ccc(CN2C(=O)c3cccc4cccc2c34)cc1 | 62
COc1cccc(N2CCN(C(=O)c3ccc(CS(=O)c4ccccc4C)o3)CC2)c1 (centres undefined) | 108
CCNc1ccccc(-c2ccc3ccccc3n2)c1=O | -186*
Cc1ccc(-c2cnn(-c3cccc(C(F)(F)F)c3)c2N)cc1 | -147*
CCN(Cc1ccncc1)C(=O)c1cc(COc2ccc(OC)cc2Cl)on1 | -111*
CCOc1ccc(NC(=O)C(C)Oc2ccccc2C(=O)Nc2ccc(C)c(Cl)c2)cc1 (centres undefined) | -126*
CCCCCOc1ccc(Cl)cc1CN1CCOCC1 | -78*
O=C(NC1CCCCC1)N1CCc2ccccc21 | -111*
NC(=O)c1ccc(NC(=O)C#Cc2ccccc2)cc1 | -112*
CCc1ccc2oc(-c3cc(N)ccc3Cl)nc2c1 | -63*
Cc1ccc(OCC(=O)Nc2ccccc2C(N)=O)cc1 | -98*
CCCNc1c(F)c(F)c2c(C)c3ccccc3nc2c1F | -80*
Cc1onc(NC(=O)c2ccc(Cl)cc2Cl)c1Br | -145*
COC(=O)Nc1nnc(-c2ccccc2Cl)s1 | -94*
Cc1cc(C(=O)N/N=C/c2cc(Br)ccc2OC(=O)c2ccccc2Cl)n[nH]1 | 58
Cc1cccnc1NC(=O)Nc1cccc(Cl)c1 | -186*
Cc1cc(/C=C(\C#N)C(=O)Nc2ccccc2F)c(C)[nH]1 | -129*
O=C(N/N=C1\CCc2ccccc21)c1ccccc1Cl | -129*
CC(C)(C)c1ccc(CN2C3=NCCCN3c3ccccc32)cc1 | -62*
O=C(c1nn2c(C(F)(F)F)cc(-c3cccs3)nc2c1Br)N1CCCc2ccccc21 | 82
Cn1c(CN2CCCC2)nc2cc(NC(=O)c3cccs3)ccc21 | -76*
O=C(Nc1cnccn1)Nc1ccc(Cl)cc1Cl | -62*
COCCCN(C(C)=O)c1nc(-c2ccccc2)cs1 | -146*
C/C(=N\OC(=O)NC(C)C)c1sc(-c2ccc(Cl)cc2)nc1C | -154*
SMILES | aSyn UTR act
CCSc1nc2ccccc2n1C(=O)/C=C\c1ccc(OC)c(OC)c1 | -112*
O=C(Cc1cccs1)Nc1nc(-c2ccccc2)cs1 | -81*
COc1ccc2oc(=N)c(C(=O)Nc3ccccc3Cl)cc2c1 | -209*
CCOC(=O)N/N=C/c1ccccc1F | -135*
COc1ccc(-c2nsc3c(N4CCCCC4)ncnc23)cc1 | 85
COc1cccc([C@@H]2Oc3ccc(OC)cc3C(=O)[C@H]2OC(=O)NCc2ccc3c(c2)OCO3)c1 | -137*
CC(=O)c1ccc(NC(=O)CSc2nccn2CCc2ccccc2)cc1 | -128*
CC1CCN(C(=O)CSCC(=O)Nc2nc(-c3cccs3)cs2)CC1 | -89*
Cc1cccc(Nc2cc(C)c3c(O)cccc3n2)c1C | -101*
O=C(Nc1nc(-c2ccccn2)cs1)c1cc(Cl)ccc1[N+](=O)[O-] | 116
COc1ccc(C(=O)NC(=S)NC(C)(C)C)cc1Br | -158*
O=C(Nc1ccc2cn[nH]c2c1)c1ccc(Cl)c(S(=O)(=O)N2CCOCC2)c1 | -200*
O=C(NCC1CCCO1)c1sc2cc(Cl)ccc2c1Cl (centres undefined) | -124*
COc1ccccc1C(=O)N/N=C/c1ccc(Cl)s1 | -179*
O=C(Nc1ccc(CN2CCOCC2)cc1)c1cc2ccccc2o1 | -71*
CCCCNc1nc(N)nc(-c2cc(Cl)ccc2O)n1 | -67*
COc1ccc2nc(N3CCN(C(=O)C4COc5ccccc5O4)CC3)sc2c1 (centres undefined) | -125*
S=C(Nc1ccc2cn[nH]c2c1)Nc1ccccc1Cl | -166*
Cc1cccc(/C(N)=N/OC(=O)c2ccoc2C)c1 | -116*
COc1c(C(=O)Nc2nnc(C3CC3)s2)csc1Cl | -97*
O=C(N/N=C/c1ccccc1[N+](=O)[O-])c1cccs1 | -125*
CCOc1ccc(OCc2ccc(C(=O)OCc3ccccn3)o2)cc1 | -64*
CS(=O)(=O)N1CCc2cc(C(=O)Nc3ccccc3Cl)ccc21 | -96*
ClC(=C\c1ccccc1)/C=N/N1CCN(c2ccccn2)CC1 | -222*
CCCCCC(=O)Nc1ccc2ccccc2c1 | -175*
SMILES | aSyn UTR act
O=C(c1ccc(-c2nnc(-c3ccccc3)o2)cc1)N1CCCCCC1 | -68*
Cc1nc(N)sc1-c1csc(Nc2ccc(Cl)cn2)n1 | -142*
CCCCc1c(O)nc(SCC(=O)c2ccccc2)[nH]c1=O | -87*
COCCNc1nc2sc3c(c2c(=O)n1Cc1ccco1)CCCCC3 | -72*
Cc1cccc(NC(=O)c2cc3cc([N+](=O)[O-])ccc3s2)n1 | -85*
CC(=O)c1ccc(NC(=O)CNCc2cccs2)cc1 | -134*
CCOC(=O)c1cnc(SCc2ccccc2)nc1N | -183*
COc1cccc(NC(=S)NC(=O)/C=C/c2ccco2)c1 | -114*
CCc1ccc(NC(=S)Nc2ccc3cn[nH]c3c2)cc1 | -196*
CC(C)Oc1ccccc1C1Nc2ccccc2C(=O)N1c1ccc2c(c1)OCCO2 (centres undefined) | 68
C=CC[n+]1c(-c2ccc(Cl)cc2Cl)csc1Nc1ccc(NC(C)=O)cc1 | 94
COc1ccc2c(=O)c3c(=O)n(-c4ccccc4)c(-c4ccc(C)cc4)nc3oc2c1 | -79*
Cc1ncsc1C(=O)Nc1nc2c(s1)CC(C)CC2 (centres undefined) | -126*
CC(Cc1ccco1)NC(=O)c1ccc(C(F)(F)F)cc1 (centres undefined) | -69*
CC(C)Oc1ccc(C(=O)Nc2cccc3cccnc23)cc1 | -136*
CS(=O)(=O)c1ccc2nc(NC(=O)c3ccccc3Cl)sc2c1 | -109*
Cc1sc2ncnc(Sc3ccccc3C(=O)Nc3ccc(Br)cc3)c2c1C | -86*
c1cc2c(cnc3cscc32)s1 | -69*
O=C(Nc1ccc2nc(-c3ccccc3)[nH]c2c1)c1cccs1 | -103*
COc1cccc(/C=C2\CCC(C3CCCC3)C2=O)c1OC (centres undefined) | -163*
Cc1ccc(NC(=O)C2CCC(CNc3c(N4CCC(C)CC4)c(=O)c3=O)CC2)cc1F (centres undefined) | 61
COc1ccc(-c2cc(=O)c3cc(C)ccc3[nH]2)cc1 | -63*
Cn1cccc1C1NC(=O)c2c(sc3c2CCC(C(C)(C)C)C3)N1 (centres undefined) | -97*
O=S1(=O)C=C(Sc2nnc(-c3ccccc3)o2)c2ccccc21 | -118*
O=C(Oc1ccc(/C=N/NC(=O)c2ccccn2)cc1)c1cccc(F)c1 | -116*
SMILES | aSyn UTR act
COc1cc(OC)c(OC)cc1/C=C/c1cc(C(F)(F)F)[nH]c(=O)n1 | -121*
O=C(NC(=O)c1csnn1)Nc1ccccc1Cl | -103*
COc1cccc(-c2csc(NC(C)=O)n2)c1 | -181*
NNC(=O)c1ccc2nc(-c3ccc(Br)cc3)cn2c1 | -154*
O=[N+]([O-])c1ccc(NCc2ccccc2)nc1 | -67*
O=C(Nc1nc2ccccc2[nH]1)c1ccccc1[N+](=O)[O-] | -118*
CCOc1ccccc1NC(=O)C(OC(=O)c1ccc(O)cc1)c1ccccc1 (centres undefined) | -62*
COc1ccc2oc(=O)c(-c3csc(Nc4cccc(O)c4)n3)cc2c1 | -76*
CSc1ccccc1NC(=O)COc1ccccc1C | -107*
O=c1c2c(nc3cc(-c4ccc(Cl)cc4)[nH]n13)CCS2 | -132*
COCCN1CCN(C(=O)c2cc(COc3cc(C)ccc3C)on2)CC1 | -127*
CCn1cc(Br)c(C(=O)Nc2ccc(Cl)c(Cl)c2)n1 | -151*
Cc1cc2ncc(-c3ncc(C(F)(F)F)cc3Cl)cn2n1 | 65
Cc1ccc(Cl)c(OCC(=O)Nc2ccc3c(c2)OCCO3)c1 | -146*
O=C(Nc1ccc2nc(-c3ccccc3)[nH]c2c1)c1ccco1 | -205*
Nc1c(C(=O)c2ccccc2)oc2ccc([N+](=O)[O-])cc12 | -110*
